Laboratory results reported in PubChem BioAssay (NCI).
The panel holds about 83,000 compounds, 20% with a hit somewhere; the sample as a whole holds those more often.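 Treatment: one concentration, 48 hours, 96-well format. Scoring: percent growth, with anything below 10 considered active.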 Unmarked numbers belong to inactive results. Activity calls are given as the source filed them.

Experiments:
Assay in all cases: NCI-60 one-dose screen, 48 h (100 = growth as untreated, 0 = no growth, -100 = all killed)
Settings in all cases: 10 µM unless noted
NCI-H23 lung = tested on: NCI-H23 lung
NCI-H226 lung = tested on: NCI-H226 lung
NCI-H322M lung = tested on: NCI-H322M lung
HOP-62 NSCLC = tested on: HOP-62 NSCLC
NCI-H460 lung = tested on: NCI-H460 lung
HOP-92 NSCLC = tested on: HOP-92 NSCLC
NCI-H522 lung = tested on: NCI-H522 lung
A549/ATCC NSCLC = tested on: A549/ATCC NSCLC
786-0 renal = tested on: 786-0 renal
COLO 205 colon = tested on: COLO 205 colon

SMILES | growth (NCI-H23 lung) | growth (NCI-H226 lung) | growth (NCI-H322M lung) | growth (HOP-62 NSCLC) | growth (NCI-H460 lung) | growth (HOP-92 NSCLC) | growth (NCI-H522 lung) | growth (A549/ATCC NSCLC) | growth (786-0 renal) | growth (COLO 205 colon)
O=C1Nc2cc(Cl)ccc2/C1=C\c1c(-c2ccc(F)cc2)nc2ccccn12 | -20.4% (active) | 7.11% (active) | 39.5% | 3.44% (active) | 0.0437% (active) | 69.8% | -51.5% (active) | 33.5% | 7.55% (active) | -33.1% (active)
OCc1cnccc1NCCCOc1ccccc1 | 97.7% | 92.9% | 100% | 99.9% | 106% | 90.5% | 100% | 93.2% | 101% | 123%
CCN(CC)CCn1c(=O)c2cc(OC)c(OC)cc2c2ccc3cc4c(cc3c21)OCO4 | 19.5% | 1.83% (active) | 41% | 21.9% | 6.21% (active) | 52.6% | 34.9% | 39.4% | 11.4% | 30.2%
COc1cccc(-c2nc3occn3c2-c2ccnc(NCCCNS(=O)(=O)c3ccc(C(F)(F)F)cc3)n2)c1 | 99.3% | 80.5% | 99.4% | 103% | 89.8% | 104% | 86.9% | 89.7% | 86.8% | 70%
COCc1cnccc1NC1CCCCCC1 | 103% | 95.7% | 98.6% | 99.9% | 108% | 91.2% | 89.9% | 96.3% | 106% | 121%
CC1(C)CC(=O)C2=C(C1)N(c1ccc(F)cc1F)C(N)=C(C#N)C2c1cc(Br)ccc1F (stereo not given) | 86.7% | 103% | 95.4% | 89.9% | 95% | 119% | 80.7% | 79.3% | 98.6% | 118%
O=S(=O)(NCCNc1nccc(-c2c(-c3cccc(O)c3)nc3occn23)n1)c1ccc(Cl)cc1 | 103% | 109% | 112% | 120% | 102% | 115% | 98.6% | 101% | 109% | 32.7%
CCNC(=O)Oc1ccc(/C(=C(\C)c2ccccc2)c2ccc(OCCN3CCCCC3)cc2)cc1 | 73.6% | 92.2% | 82.7% | 59.4% | 49.3% | 73.4% | 93.4% | 56% | 16.4% | 6.41% (active)
C[C@H](c1nc2ccc(N)cc2[nH]1)[C@H]1CC[C@H]2[C@@H]3CCC4=CC(=O)CC[C@]4(C)[C@H]3CC[C@]12C | 85.8% | 91% | 91.7% | 96.2% | 97.1% | 43.9% | 84.3% | 96.7% | 59.4% | 81.4%
CCOC(=O)/C(C#N)=C1/NNC(=Nc2cccnc2)S1 | 97.7% | 96.2% | 105% | 90.8% | 99.3% | 93.9% | 85.3% | 85.3% | 98% | 103%
C=C(C)[C@@H]1CC[C@]2(C(=O)N[C@@H](Cc3ccccc3)C(=O)OC)CC[C@]3(C)[C@H](CC[C@@H]4[C@@]5(C)CCC(=O)C(C)(C)[C@@H]5CC[C@]43C)[C@@H]12 | 86.7% | 94.6% | 93.4% | 94% | 81.3% | 57.6% | 79.7% | 79% | 85.8% | 94.5%
COc1c(Cl)c2c(c(OC)c1OC)-c1ccc(SC)c(=O)cc1[C@@H](NC(=O)OCC(F)(F)F)CC2 | 34.1% | 16.4% | 33.6% | 34.3% | 2.44% (active) | 23.4% | 17.9% | 22.2% | 11% | -0.15% (active)
CCCCCCNC(=O)Nc1ccc2cc3ccc(NC(=O)NCCCCCC)cc3nc2c1 | -39% (active) | 79.5% | 22.8% | 18.1% | -11.9% (active) | 68.9% | -67.1% (active) | 23.7% | 27.5% | 17.5%
CC(C)c1ccc(Nc2ccc3c(OCCCN4CCN(C)CC4)cccc3n2)cc1 | 70.8% | 83.9% | 82.6% | 64.1% | 52.1% | 56.5% | 83.2% | 51.5% | 46.5% | -65.1% (active)
Cc1nc2ccc(Cl)cn2c1-c1nnc(SCc2ccc([N+](=O)[O-])cc2)o1 | 55.9% | 56.4% | 63.6% | 49.6% | 49.5% | 48.3% | 45.8% | 66.8% | 62.5% | 105%
COc1cccc(/C=N/NC(=O)c2cnn3c2NC(c2ccccc2)C3)c1Oc1ccccc1 (stereo not given) | 95.5% | 97.7% | 102% | 74.3% | 88% | 105% | 54.2% | 73% | 79.8% | 79.6%
C#CCNC(=O)[C@]1(C)CC[C@]2(C)CC[C@@H]3C(=CC[C@H]4[C@@]3(C)CC[C@H]3C(C)(C)C(=O)CC[C@]43C)[C@@H]2C1 | 91% | 98.7% | 90.9% | 101% | 97.6% | 99.9% | 79.8% | 91.6% | 89.8% | 101%
O=S(=O)(Nc1ccc(-n2cnc3cc(-c4ccc(O)cc4)ccc32)cc1)c1ccccc1 | 99.8% | 92.1% | 93% | 102% | 95.1% | 130% | 50.8% | 77.2% | 101% | 136%
O=C(c1nc2ccccc2[nH]1)C1C(c2ccc(Cl)cc2)C2CC3CCCC[C@H]3N2[C@@]12C(=O)Nc1cc(Cl)ccc12 (stereo not given in full) | 58.6% | 58.8% | 62.2% | 68.7% | 23.1% | 46.3% | 56.4% | 35.2% | 48.4% | 29.8%
N#C/C(=C\c1ccc(Cl)cc1)n1nnc2cc(F)c(F)cc21 | 30% | 83.8% | 33.9% | 59.1% | -22.2% (active) | 5.41% (active) | 3.72% (active) | 32.8% | 14.7% | 8.61% (active)
Nc1n[nH]c2cccc(C#Cc3cccc(C(=O)Nc4cccc(C(F)(F)F)c4)c3)c12 | 54% | 63.2% | 86.4% | 67.7% | 74.7% | 58.6% | 60.9% | 77.8% | 90.6% | 49.8%
CN[C@@H](C)C(=O)N[C@H]1CCS[C@H]2CC(C)(C)[C@@H](C(=O)N[C@H]3c4ccccc4C[C@H]3OCC#CC#CCO[C@@H]3Cc4ccccc4[C@@H]3NC(=O)[C@H]3N4C(=O)[C@@H](NC(=O)[C@H](C)NC)CCS[C@H]4CC3(C)C)N2C1=O | 57.6% | 129% | 92.4% | 66.8% | 114% | 79.4% | 56.9% | 95.3% | 99.2% | 103%
CCCCOc1ccc(/C=N/Nc2cc(C)nc3ccc(Br)cc23)cc1 | 74.9% | 90.2% | 76.9% | 82.5% | -34.6% (active) | 68% | 76.9% | 34.5% | -83.7% (active) | -58.5% (active)
O=C(CCN1CCCC1)Nc1ccc2c(NCc3ccccc3)c3ccccc3nc2c1 | -29.8% (active) | -2.39% (active) | -0.926% (active) | -3.52% (active) | -34.4% (active) | -9.2% (active) | -28.2% (active) | -19.7% (active) | 5.35% (active) | -41.6% (active)
Cc1cc(C(=O)/C=C/c2ccc[nH]2)ccc1-n1ccc(C(F)(F)F)n1 | 89.5% | 89.8% | 97.5% | 106% | 98.9% | 104% | -9.61% (active) | 84.9% | 48.7% | 115%
